Assay results taken from the supplement of paper PMC13380429.
Values without a mark were called inactive.

System: Vero E6 infected with SARS-CoV-2
Experiment: inhibition of SARS-CoV-2 cytopathic effect; higher = more antiviral protection, active = above 15
Details: 48 h

SMILES | inhibition of SARS-CoV-2 cytopathic effect (1 nM) | inhibition of SARS-CoV-2 cytopathic effect (8.33 nM) | inhibition of SARS-CoV-2 cytopathic effect (100 nM) | inhibition of SARS-CoV-2 cytopathic effect (833.33 nM) | inhibition of SARS-CoV-2 cytopathic effect (10000 nM)
C[C@@H](O)[C@H]1C(=O)N2C(C(=O)O)=C(S[C@@H]3CN[C@H](C(=O)Nc4cccc(C(=O)O)c4)C3)[C@H](C)[C@H]12 [ertapenem] | 0.22% | 3.19% | 1.71% | 2.2% | 2.62%
C1COC(NC(C2CC2)C2CC2)=N1 [rilmenidine] | 2.93% | 3.39% | -2.62% | -3.95% | -6.59%
NC(=O)N1c2ccccc2C=Cc2ccccc21 [carbamazepine] | -2.53% | -2.53% | -0.42% | -3.09% | -3.17%
CCC(C)(Oc1ccc(C2(c3ccc(OC(C)(CC)C(=O)O)cc3)CCCCC2)cc1)C(=O)O (stereo not given) [clinofibrate] | -0.17% | -1.53% | -1.92% | -1.83% | 0.41%
O=C(OCCN1CCCCC1)c1c[nH]c2ccccc12 | 0.38% | 2.59% | 1.63% | -1.42% | -6.53%
C[C@@H](CN1CC(=O)NC(=O)C1)N1CC(=O)NC(=O)C1 [dexrazoxane] | 1.89% | 2.78% | 2.19% | 3.16% | -1.81%
CCC[C@@H]1C[C@@H](C(=O)N[C@@H]([C@H]2O[C@H](SC)[C@H](O)[C@@H](O)[C@H]2O)[C@@H](C)O)N(C)C1 [lincomycin] | 1.22% | 2.66% | -0.29% | -1.24% | -1.36%
c1ccc2c(-c3cnn4cc(-c5ccc(N6CCNCC6)cc5)cnc34)ccnc2c1 | 1.9% | 4.28% | 1.29% | -6.31% | -26.3%
CC(C)CCNC(=O)[C@H](CC(C)C)NC(=O)[C@H]1O[C@@H]1C(=O)O [loxistatin-acid] | -1.03% | -1.05% | -0.89% | 0.62% | 2.74%
CC1(C)O[C@@H]2C[C@H]3[C@@H]4C[C@H](F)C5=CC(=O)C=C[C@]5(C)[C@H]4[C@@H](O)C[C@]3(C)[C@]2(C(=O)CO)O1 [flunisolide] | -0.25% | 0.14% | -1.38% | -0.29% | -0.97%
O=C(COc1ccc(Cl)cc1)N[C@H]1CC[C@H](NC(=O)COc2ccc(Cl)cc2)CC1 | -0.57% | -0.23% | 3.35% | 6.09% | 15.7% (active)
CCCCCCCCCCCCCCCC(=O)OC(CC(=O)[O-])C[N+](C)(C)C (stereo not given) [palmitoylcarnitine] | 0.08% | 0.65% | 0.35% | -1.19% | -9.18%
CCN(CC)CCOc1ccc(Cc2ccccc2)cc1 | -2.21% | -0.5% | -4.41% | 0.19% | -0.76%
CC1CNc2c(cccc2S(=O)(=O)N[C@@H](CCCNC(=N)N)C(=O)N2CC[C@@H](C)C[C@@H]2C(=O)O)C1 (mixture of isomers) [argatroban] | -2.89% | 2.45% | 0.37% | 0.05% | -0.11%
CN[C@@H](C)CC1CCCCC1 [propylhexedrine] | -0.64% | -5.27% | -5.29% | -6.1% | -8.06%
Cc1oc(=O)oc1CN1CCN(c2cc3c(cc2F)c(=O)c(C(=O)O)c2n3C(C)S2)CC1 (stereo not given) [prulifloxacin] | 0.31% | -0.69% | -3.24% | -1.97% | -3.69%
O=C1N=C2SCCN2C(=O)C1Cc1ccc(Cl)cc1 (stereo not given) [nuclomedone] | -1.33% | -3.69% | 0.26% | 0.58% | -2.17%
O=C(O)C[C@H](O)C[C@H](O)/C=C/c1c(C2CC2)nc2ccccc2c1-c1ccc(F)cc1 [pitavastatin] | 1.96% | 3.86% | 3.12% | 2.39% | 6.01%
O=[N+]([O-])C(Br)(CO)CO [bronopol] | -0.93% | -3.53% | 0.32% | 0.51% | -1.05%
CC(C)N(CCCCOCC(=O)NS(C)(=O)=O)c1cnc(-c2ccccc2)c(-c2ccccc2)n1 [selexipag] | -0.52% | -1.02% | -0.43% | -0.43% | -1.53%

SMILES | inhibition of SARS-CoV-2 cytopathic effect (1 nM) | inhibition of SARS-CoV-2 cytopathic effect (8.33 nM) | inhibition of SARS-CoV-2 cytopathic effect (100 nM) | inhibition of SARS-CoV-2 cytopathic effect (833.33 nM) | inhibition of SARS-CoV-2 cytopathic effect (10000 nM)
Cc1nn(C)c2nc(NNC(=O)Nc3cc(Cl)nc(Cl)c3)cc(C(C)C)c12 | -4.74% | -3.45% | -2.8% | -1.22% | 1.05%
Cc1ccc(S(=O)(=O)n2c(N)nc3ccccc32)cc1 | -0.51% | -0.92% | -2.91% | -2.7% | -0.17%
CC(C)(N)c1cc(C(=O)N[C@@H]2CCc3ccc(Oc4ccnc5c4CCC(=O)N5)cc3C2)cc(C(F)(F)F)c1 | 0.3% | 1.69% | 1.9% | -3.12% | -8.56%
NS(=O)(=O)Cc1noc2ccccc12 [zonisamide] | -1.19% | -3.86% | -0.76% | 0.73% | -2.23%
CCS(=O)(=O)c1ccc2oc(-c3ccc4ccccc4c3)nc2c1 [ezutromid] | 3.38% | 0.67% | -1.92% | 2.64% | 1.18%
NC(N)=O [urea] | -3.97% | -3.63% | -2.79% | -2.47% | -3.31%
O=C(O)Cc1cccc(OCCCN(Cc2cccc(C(F)(F)F)c2Cl)CC(c2ccccc2)c2ccccc2)c1 | 0.26% | 0.75% | 2.25% | 0.38% | 8.79%
CN1CCN(C2=Cc3ccccc3Oc3ccc(Cl)cc32)CC1 | 1.06% | 0.31% | -0.45% | -1.6% | -1.46%
CCOC(=O)[C@@H](C)Oc1ccc(Oc2nc3ccc(Cl)cc3o2)cc1 [fenoxaprop-p-ethyl] | 0.1% | -0.32% | -2.57% | 2.13% | -0.66%
CCC(=O)OCC(=O)[C@@]1(OC(=O)CC)[C@H](C)C[C@H]2[C@H]3[C@H]([C@@H](O)C[C@@]21C)[C@@]1(C)C=CC(=O)C=C1C[C@H]3Cl [alclometasone-dipropionate] | 3% | 0.48% | 1.16% | 1.07% | -2.92%
CCCCOC(=O)c1cc2c(cn1)[nH]c1ccccc12 [beta-CCB] | -1.28% | -1.62% | -0.04% | -2.91% | -5.4%
N#CC[C@@H](C1CCCC1)n1cc(-c2ncnc3[nH]ccc23)cn1 [ruxolitinib-(S)] | -2.23% | -0.87% | -1.21% | 0.43% | -3.24%
O=C(Cn1ccnc1[N+](=O)[O-])NCc1ccccc1 [benznidazole] | -0.15% | -0.69% | -2.08% | -0.42% | 0.58%
Cc1cccc(NC(=O)N[C@@H]2N=C(c3ccccc3)c3ccccc3N(C)C2=O)c1 | -0.47% | 1.7% | 0.28% | 0.31% | 0.03%
CCCn1c(=O)c2[nH]c(-c3cnn(Cc4cccc(C(F)(F)F)c4)c3)nc2n(CC)c1=O | 1.43% | 1.19% | 2.16% | -0.96% | 0.11%
CN1CCC(c2c[nH]c3ccc(O)cc23)CC1 | -0.56% | 2.91% | 0.58% | 3.92% | -0.8%
Cc1cc(SCc2sc(-c3ccc(C(F)(F)F)cc3)nc2C)ccc1OCC(=O)O | -0.18% | 1.2% | 0.1% | 1.79% | -2.99%
CC(C)n1nc(C#Cc2ccccc2)c2c(N)ncnc21 | 0.9% | -1.43% | -4.23% | 0.67% | 3.02%
O=C(Nc1ccccc1)N[C@H]1C[C@H](C(=O)O)Nc2cc(Cl)cc(Cl)c21 | -0.64% | -2.48% | 0.61% | -0.05% | 0.62%
